# Gli-Sufu antag: Gli-Sufu pathway antagonists, primary screen, luciferase luminescence, Sufu-KO-LIGHT cells, uHTS | Sufu-KO-LIGHT fibroblasts, Gli luciferase reporter luminescence | inhibition, % at 5 µM | hit rate 0.74% among 340,000;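 active = inhibition above about 55%, limit read from the data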
# SRC2 inh: inhibition of GAL4-SRC2 driven luciferase reporter, primary screen, SRC2 inhibitor project, cell-based, luminescence. HEK293 GAL4-SRC2 luciferase reporter. inhibition, % at 9 µM. hit rate 0.17% among 370,000;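 active = inhibition above the mean inhibition of all tested compounds plus 3 SD, set per campaign, cut at about 52% in these data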
# Target sequence (Q15596 whole entry, looked up, the tested form may be a part): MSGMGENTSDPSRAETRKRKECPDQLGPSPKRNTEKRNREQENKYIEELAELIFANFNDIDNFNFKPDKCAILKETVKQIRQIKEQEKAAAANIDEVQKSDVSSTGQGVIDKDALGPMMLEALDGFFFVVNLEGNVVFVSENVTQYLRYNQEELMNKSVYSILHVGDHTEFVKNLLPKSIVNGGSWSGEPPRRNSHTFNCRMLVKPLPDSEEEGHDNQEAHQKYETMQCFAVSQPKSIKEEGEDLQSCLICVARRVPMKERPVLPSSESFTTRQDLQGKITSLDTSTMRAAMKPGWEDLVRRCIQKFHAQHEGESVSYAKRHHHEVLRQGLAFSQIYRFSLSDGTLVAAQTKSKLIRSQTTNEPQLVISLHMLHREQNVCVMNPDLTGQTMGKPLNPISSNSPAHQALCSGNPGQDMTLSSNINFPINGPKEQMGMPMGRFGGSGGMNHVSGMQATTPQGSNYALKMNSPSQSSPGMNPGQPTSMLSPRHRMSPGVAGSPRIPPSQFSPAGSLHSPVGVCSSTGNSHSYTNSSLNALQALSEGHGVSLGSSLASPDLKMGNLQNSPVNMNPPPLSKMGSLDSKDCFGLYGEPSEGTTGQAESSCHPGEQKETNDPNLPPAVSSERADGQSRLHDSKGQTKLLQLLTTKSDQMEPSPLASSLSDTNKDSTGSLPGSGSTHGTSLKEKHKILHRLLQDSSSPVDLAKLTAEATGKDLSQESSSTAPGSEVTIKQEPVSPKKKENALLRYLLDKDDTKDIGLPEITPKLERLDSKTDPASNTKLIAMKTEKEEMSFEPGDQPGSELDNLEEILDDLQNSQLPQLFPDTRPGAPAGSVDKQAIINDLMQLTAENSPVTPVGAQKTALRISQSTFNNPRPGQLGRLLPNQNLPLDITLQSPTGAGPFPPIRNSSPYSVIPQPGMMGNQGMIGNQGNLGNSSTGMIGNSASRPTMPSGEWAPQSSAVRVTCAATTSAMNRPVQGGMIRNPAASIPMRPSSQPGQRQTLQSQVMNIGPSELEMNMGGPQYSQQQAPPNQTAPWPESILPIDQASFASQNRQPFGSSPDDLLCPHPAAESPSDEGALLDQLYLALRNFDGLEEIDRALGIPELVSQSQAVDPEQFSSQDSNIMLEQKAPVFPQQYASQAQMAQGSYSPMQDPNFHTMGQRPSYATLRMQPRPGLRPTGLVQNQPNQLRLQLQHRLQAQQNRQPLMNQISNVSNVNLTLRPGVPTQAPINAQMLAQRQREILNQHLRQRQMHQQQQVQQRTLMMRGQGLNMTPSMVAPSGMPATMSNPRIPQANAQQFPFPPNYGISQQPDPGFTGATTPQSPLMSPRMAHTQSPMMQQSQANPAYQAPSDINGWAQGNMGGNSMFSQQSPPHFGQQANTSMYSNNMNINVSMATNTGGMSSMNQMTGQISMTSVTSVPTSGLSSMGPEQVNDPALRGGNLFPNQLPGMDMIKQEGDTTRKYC
# LRH-1 inv ag: LRH-1 (NR5A2) inverse agonists, primary screen, cell-based, luminescence, HEK293T, StAR-luciferase reporter; LRH-1 transfected, 24 h; hit rate 0.13% among 360,000; inhibition, % at 3.6 µM; Nuclear receptor subfamily 5 group A member 2 (Homo sapiens), O00482;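 active = inhibition above the mean inhibition of all tested compounds plus 3 SD, cut at about 73% in these data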
# SRC1 inh: SRC1 coactivator transcriptional activity inhibitors, primary screen, cell-based, luminescence | inhibition, % at 3.6 µM | AID 588354, 2011 | Nuclear receptor coactivator 1 (Homo sapiens), Q15788 | HEK293 GAL4-SRC1 luciferase reporter | hit rate 0.12% among 360,000;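 active = inhibition above the campaign mean plus 3 SD, with each screening campaign given its own cutoff, cut at about 60% in these data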
# SRC3 inh: SRC3 coactivator transcriptional activity inhibitors, primary screen, cell-based, luminescence. hit rate 0.17% among 360,000. HEK293 GAL4-SRC3 luciferase reporter. inhibition, % at 3.6 µM. Nuclear receptor coactivator 3 (Homo sapiens), Q9Y6Q9;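 active = inhibition above a per-campaign cutoff, the mean of all compounds plus 3 SD, cut at about 60% in these data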;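 note: higher means less SRC3-driven luciferase light from the GAL4 reporter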
# NR2F2 inh: NR2F2 transcriptional activity inhibitors, primary screen, cell-based, luciferase reporter, HEK293T, luminescence | COUP transcription factor 2 (Homo sapiens), P24468 | HEK293T NGFI-A luciferase reporter | inhibition, % at 8.6 µM | hit rate 0.7% among 370,000 | AID 686940, 2013;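 active = inhibition above a per-plate cutoff, mean inhibition of test wells between control levels plus 3 SD, cut at about 38% in these data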;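 note: cells cotransfected with COUP-TFII expression vector driving the NGFI-A reporter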
# Gli-Sufu confirm: Gli-SUFU pathway antagonists, confirmation, single concentration, luciferase luminescence, Sufu-KO-LIGHT cells. shares compounds with Gli-Sufu antag. Gli luciferase reporter. inhibition, % at 5 µM. hit rate 40% among 2,500. AID 602428, 2012;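 active = mean inhibition at 5 µM reaching about 45%, limit read from the data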
# SufuKO cytotox: cytotoxicity in Sufu-KO-LIGHT cells, confirmation, cytotoxicity control for Gli-SUFU antagonist project, cell-based, ATP luminescence, single concentration | shares compounds with Gli-Sufu antag | cytotoxicity, % at 5 µM | hit rate 32% among 2,500;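 active = mean cytotoxicity at 5 µM above about 25%, limit read from the data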;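 note: cells exposed to compound overnight for roughly 16 to 18 hours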
# Wnt3a counter: Wnt3a reporter signal inhibition, confirmation, counter-screen for Gli-SUFU antagonist project, Wnt-LIGHT cells, luminescence, single concentration; Wnt3a-driven luciferase reporter; inhibition, % at 6.25 µM; hit rate 20% among 2,500; shares compounds with Gli-Sufu antag;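 active = mean inhibition above about 25%, limit read from the data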
# Hits are given with their value; n = inactive; x = not tested or not shown. The list is not random: actives were taken first. Their share in the collection is about 1.3%.
SMILES,Gli-Sufu antag,SRC2 inh,LRH-1 inv ag,SRC1 inh,SRC3 inh,NR2F2 inh,Gli-Sufu confirm,SufuKO cytotox,Wnt3a counter
Cc1cc(S(=O)(=O)NCCc2ccccc2)ccc1-n1cnnn1,n,n,n,n,n,n,x,x,x
Cc1ccc(C)c(NC(=O)CN2C(=O)CCSc3ccccc32)c1,x,n,x,x,x,n,x,x,x
O=S(=O)(c1cc(Br)ccc1Br)N1CCCCCC1,56,n,n,n,n,n,n,n,n
COc1ccc(N(CC(=O)NCCSCc2ccc(C)cc2)S(=O)(=O)c2ccccc2)cc1,95,n,n,n,n,n,n,n,n
CN(C)c1ccc(C(=O)N2CCNC(=O)C2CC(=O)Nc2ccc(F)cc2)cc1 (stereo unspecified),95,n,n,n,n,n,n,n,n
CCN(CC)S(=O)(=O)c1ccc(NC(=O)Cn2c(=O)oc3ccccc32)cc1,n,n,n,n,n,n,x,x,x
Cc1ccc(CN2CCC(CNS(=O)(=O)c3ccc(-c4ccc(=O)[nH]n4)s3)CC2)cc1,60,n,n,n,n,n,n,n,n
CCOc1ccc(-n2c(SCC(=O)Nc3ccc(S(=O)(=O)Nc4nccs4)cc3)nnc2-c2ccncc2)cc1,x,n,x,x,x,n,x,x,x
CCOc1ccc(-n2c(-c3ccc(Cl)cc3)c[n+]3c2SCC3)cc1,78,n,n,n,n,n,74,30,n
CCOc1ccccc1OCC(=O)Nc1nnc(C)s1,94,n,n,n,n,n,n,n,n
CN(C)C(=O)CCc1ccc2c3c([nH]c2c1)[C@]1(C)[C@@H](C(=O)N2CCCCC2)C[C@H](CC(=O)NC(C)(C)C)C(=O)N1CC3,n,n,n,n,n,n,x,x,x
COc1ccc2c(c1)C(C)=CC(C)(C)N2S(=O)(=O)c1ccc(Br)cc1,59.1,n,n,n,n,n,58.1,57.6,n
N#Cc1c(C(F)(F)F)cc(-c2ccccc2)nc1SCC(=O)Nc1sc2c(c1C#N)CCC2,68.2,n,n,n,n,n,76.3,n,54.1
Cc1cc(C(=O)COC(=O)c2cccc(O)c2)c(C)n1C1CC1,99.0,n,n,n,n,n,n,32.8,64.4
Cc1cc(-n2c(SCc3ccccc3F)nc3n[nH]c(C)c3c2=N)ccc1Cl,n,n,n,n,n,n,n,n,n
Cc1ccc(Nc2nc(N3CCOCC3)nc(N3CCOCC3)n2)cc1C,56.5,n,n,n,n,n,50.2,41.3,n
CC(CC(=O)Nc1ccc(-c2ccno2)cc1)n1cccn1 (stereo unspecified),n,n,n,n,n,n,x,x,x
CCCN1CCS(=O)(=O)N(Cc2cn(Cc3ccc(F)cc3)nn2)C(C(=O)OC)C1 (stereo unspecified),x,n,x,x,x,n,x,x,x
Cc1onc(-c2ccc(Cl)cc2)c1-c1ccn(S(=O)(=O)c2ccccc2Cl)n1,x,n,x,x,x,n,x,x,x
FC(F)(F)c1ccncc1-c1nnnn1-c1ccc(Cl)cc1,n,n,n,n,n,n,x,x,x
CC1CC(C)CN(CCCNC(=O)c2ccc(CS(=O)(=O)Cc3cccc(Cl)c3)o2)C1 (stereo unspecified),n,n,n,n,n,n,n,n,n
CS(=O)(=O)N(CC(=O)NC1CCCCCC1)Cc1ccc(Cl)cc1,59,n,n,n,n,n,n,n,n
C=CCn1c(SCC(=O)C(C)(C)C)nnc1-c1ccc(Cl)cc1,x,n,x,x,x,n,x,x,x
C=CCNC(=O)Nc1ccc2c(c1)[C@]1(CC(=O)N(CC(C)C)C1c1ccccc1)C(=O)N2C (stereo partly specified),x,n,x,x,x,n,x,x,x
COc1ccccc1C(=O)Nc1ccc2oc(-c3ccc(F)cc3)nc2c1,95,n,n,n,n,n,n,n,n
SMILES,Gli-Sufu antag,SRC2 inh,LRH-1 inv ag,SRC1 inh,SRC3 inh,NR2F2 inh,Gli-Sufu confirm,SufuKO cytotox,Wnt3a counter
CCc1ccc(/C=C2\SC(=S)N(CCC(=O)Nc3cc(C)on3)C2=O)cc1,n,n,n,n,n,n,x,x,x
COc1ccc(Cn2cc(COC(=O)Nc3ccc(F)cc3)nn2)cc1,x,n,x,x,x,n,x,x,x
Cc1ccc(OCCN2CCN(C(=O)CCC(=O)Nc3nnc(C)s3)CC2)cc1,n,n,n,n,n,n,x,x,x
CN(C)c1nc(-c2ccccn2)nnc1-c1ccccc1,66,n,n,n,n,n,66,n,72
O=C(Nc1ccc(S(=O)(=O)N2CCOCC2)cc1)c1ccc(S(=O)(=O)N2CCOCC2)cc1,n,n,n,n,n,n,x,x,x
O=C(/C=C/c1cccnc1)c1ccc([N+](=O)[O-])cc1,n,n,n,n,n,n,x,x,x
COC(=O)C1CN(Cc2cn(Cc3ccc(F)cc3)nn2)CCS(=O)(=O)N1Cc1ccc(OC)cc1 (stereo unspecified),x,n,x,x,x,n,x,x,x
Oc1ccc(-c2nc3ccc4ccccc4c3c3c2CCC3)cc1O,56,n,n,n,n,n,n,n,n
O=c1ccc(-c2ccc(S(=O)(=O)NCc3cccc(Br)c3)s2)n[nH]1,x,n,n,n,n,n,x,x,x
Cc1ccc(CSCCNC(=O)CSCc2ccc([N+](=O)[O-])cc2)cc1,n,n,n,n,n,n,n,n,n
COC(=O)CSc1nnc(-c2ccc(NS(=O)(=O)c3c(C(C)C)cc(C(C)C)cc3C(C)C)cc2)o1,x,n,x,x,x,n,x,x,x
CC(C)=CCC/C(C)=C/CNC(=O)C[C@H]1C[C@H](C(=O)N2CCCCC2)[C@@]2(C)c3[nH]c4cc(CCC(=O)N(C)C)ccc4c3CCN2C1=O,n,x,n,n,n,x,56,32,n
C#CC[N+]1(CC#Cc2ccccc2)CCCC1,n,n,n,n,n,n,x,x,x
FC(F)Sc1ccc(-n2cc(-c3ccc(Cl)cc3)[n+]3c2CCC3)cc1,n,n,n,n,n,n,x,x,x
CCOC(CN=c1nc(N(C)C)ss1)OCC,84,n,n,n,n,n,62,30,n
CN1CCN(C(=S)NC(=O)c2ccc(C(C)(C)C)cc2)CC1,60,n,n,n,n,n,n,n,n
COc1ccc(-c2noc(C3CCCN(C(=O)NC4CCC(C)CC4)C3)n2)cc1 (stereo unspecified),x,n,x,x,x,n,x,x,x

# Compound activity: PubChem BioAssay, several laboratories
